A number with no mark means an inactive call. Results filed as inconclusive are left out. This is one part of the list. Where a call stands in place of a potency, no number is given. Active and inactive are the calls of the source. Unless noted, calls come from the whole dose curve; as a rule, active = well fitted curve in the direction sought with a large enough effect; inconclusive = small, poorly fitted or top-dose-only effect, or another doubt; inactive = no such curve, though single readings can be large; an effect the other way counts as inactive or inconclusive.
How the values were obtained:
[1] = target: Rap guanine nucleotide exchange factor 3 (Homo sapiens) (UniProt O95398); test: Confirmatory qHTS for agonist of cAMP-regulated guanine nucleotide exchange factor 3 (EPAC1) (AID 1645881); note: nearly all actives have a fitted effect of over 75% in size; note: potency is the fitted concentration of half-maximal effect;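 for activation: EPAC1 catalysed release of BODIPY-GDP from Rap1B seen as fluorescence loss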
[2] = target: Rap guanine nucleotide exchange factor 4 (Homo sapiens) (UniProt Q8WZA2); test: Confirmatory qHTS for agonist of cAMP-regulated guanine nucleotide exchange factor 4 (EPAC2) (AID 1645884);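 note: nucleotide exchange releases bodipy-GDP from Rap1 and this lowers its fluorescence; nearly all actives have a fitted effect of over 65% in size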; note: potency is the fitted concentration of half-maximal effect
[3] = target: Rap guanine nucleotide exchange factor 3 (Homo sapiens) (UniProt O95398); test: Counterscreen qHTS for antagonist of cAMP-regulated guanine nucleotide exchange factor 3 (EPAC1) (AID 1645888);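 note: fluorescence loss as bound BODIPY-GDP is released from Rap1B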
How it was run: (§1)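 Rap1B-BODIPY-GDP 250 nM + GDP 50 uM; cpds 7-pt, final 9.74 nM–152 uM (activator mode) or from 7.32 nM upwards (inhibitor mode); RT; FI 480/540 nm at 5 and 30 min, then ± cAMP, reread.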

[4] = target: Rap guanine nucleotide exchange factor 3 (Homo sapiens) (UniProt O95398); test: Counterscreen qHTS for agonist of cAMP-regulated guanine nucleotide exchange factor 3 (EPAC1) (AID 1645889); note: nearly all actives have a fitted effect of over 40% in size
How it was run: as §1

[5] = target: Rap guanine nucleotide exchange factor 4 (Homo sapiens) (UniProt Q8WZA2); test: Confirmatory qHTS for antagonist of cAMP-regulated guanine nucleotide exchange factor 4 (EPAC2) (AID 1645885); note: nearly all actives have a fitted effect of over 25% in size
[6] = AP1 Signaling Pathway (AID 357; active = well fitted curve in either direction with a large enough effect, not every such curve was filed as active;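 note: ME-180 reporter cells stimulated with EGF at its EC50 level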); details: ME-180 (cervical carcinoma) AP-1-bla reporter, EGF-induced, beta-lactamase ratio, 5 h; at 7.69 µM (top of the series) unless noted
How it was run: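 Beta-lactamase reporter under AP-1 response element, ME-180 background. Stimulus: EC50 EGF. Compound exposure 5 h, 37 °C. Detection: CCF4, 2.5 h RT, 460/530 nm. Values: AC50 from titration.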

[7] = Stat Signaling Pathway (AID 446; active = well fitted curve in either direction with a large enough effect, not every such curve was filed as active;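 note: ME-180 cervical cancer cells given 40 pM IL-6 alongside compound; SIE-controlled beta-lactamase reporter measured as 460/530 nm FRET emission ratio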)
How it was run: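 FRET read-out (405 nm excitation, 460/530 nm emission) of a beta-lactamase reporter under a STAT-inducible element in ME-180 cervical carcinoma cells. Cells with compound receive 40 pM IL-6 for 5 h. Values are normalised to AC90 stimulation and AC90 JAK-inhibitor controls.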

[8] = target: Glucocorticoid receptor (Homo sapiens) (UniProt P04150); test: GR-GFP Redistribution (AID 450;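 active = compounds whose dose series gives a full or clear partial fitted curve of increased nuclear translocation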; note: potency is the fitted concentration of half-maximal effect); details: U2OS GR-GFP nuclear translocation, laser cytometry, 2 h
[9] = target: DNA dC->dU-editing enzyme APOBEC-3G (Homo sapiens) (UniProt Q9HC16); test: qHTS for inhibitors of Vif-A3G interactions: Validation (AID 588379)
How it was run: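 Yellow fluorescence (Ex 488, Em 500-530) of Vif-coexpressing HeLa A3G-eYFP cells, scanned by Acumen cytometer, reports blocked A3G degradation. Cells plated at 700/well overnight at 37 deg C before compound addition, then a further overnight compound incubation at 37 deg C.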

[10] = target: Flap endonuclease 1 (Homo sapiens) (UniProt P39748); test: qHTS Assay for the Inhibitors of FEN1: Confirmatory Assay for Cherry-picked Compounds (AID 720498); details: FEN1 flap cleavage, TAMRA/BHQ2 fluorogenic DNA substrate; note: potency is the fitted concentration of half-maximal effect; nearly all actives have a fitted effect of over 60% in size
How it was run: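 Human FEN1 (10 nM reagent) was preincubated with compounds for 15 min at room temperature, then 50 nM final double-flap DNA substrate (5'-TAMRA flap, BHQ-2 quencher strand) was added. Fluorescence (ex 525/em 598 nm) was read at 0 and 15 min.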

[11] = target: Tumor susceptibility gene 101 protein (Homo sapiens) (UniProt Q99816); test: qHTS Assay for Iinhibitors of HIV-1 Budding by Blocking the Interaction of PTAP/TSG101: Hit Validation (AID 651600); note: potency is the fitted concentration of half-maximal effect; nearly all actives have a fitted effect of over 70% in size
How it was run: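 Fluorescence polarization binding assay: Tsg101 binding domain (10 uM) mixed with compounds and FITC-labeled PTAP peptide (50 nM) in HEPES pH 7.5, 0.15 M NaCl, 0.01% Tween 20, EDTA, TCEP; 20 min at r.t.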

[12] = target: Cytochrome P450 3A4 (Homo sapiens) (UniProt P08684); test: qHTS Assay for Inhibitors and Substrates of Cytochrome P450 3A4 (AID 884); note: potency is the fitted concentration of half-maximal effect; nearly all actives have a fitted effect of over 50% in size
How it was run: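 Luminescent readout of luciferin produced by CYP3A4 (20 nM) dealkylation of Luciferin-PPXE, 25 uM (its KM). NADPH-driven reaction ran 60 min at RT after 10 min compound preincubation; data scaled to 57 uM ketoconazole as 100% inhibition.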

[13] = target: Cytochrome P450 3A4 (Homo sapiens) (UniProt P08684); test: qHTS Assay for Activators of Cytochrome P450 3A4 (AID 885); note: nearly all actives have a fitted effect of over 65% in size
How it was run: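 Luminescent readout of luciferin formed from 25 uM Luciferin-PPXE (KM level) by 20 nM CYP3A4 in 200 mM KPO4, with 60 min NADPH-driven reaction at room temperature after 10 min compound exposure. Ketoconazole (57 uM) defined 100% inhibition.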

[14] = Confirmation and Secondary Assay for Modulators of Hemoglobin Beta Chain Splicing at IVS2 654 locus (AID 910);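 note: HeLa cells stably carrying EGFP split by mutant beta-globin IVS2-654 intron; per-well total GFP intensity by laser scanning cytometry after 2-day treatment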
How it was run: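 Readout: per-well total peak green fluorescence (488 nm ex, 500–520 nm em) from objects 5–250 µm, reflecting correct splicing of an EGFP-654 reporter. Compounds were applied for 2 days at 37 °C to overnight-plated HeLa EGFP-654 cells; controls were DMSO and 500 nM IVS2-654 PNA.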

[15] = Confirmation and Secondary Assay for Modulators of Hemoglobin Beta Chain Splicing at IVS2 705 locus (AID 930);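 note: HeLa cells stably expressing the EGFP-705 splicing reporter; GFP fluorescence per well restored by corrected splicing of the IVS2-705 intron in EGFP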
How it was run: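 Per-well GFP, captured at 1 x 8 µm resolution with 488 nm excitation, served as the read-out for HeLa EGFP-705 cells incubated 2 days with test compound versus DMSO.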

Sequence of Rap guanine nucleotide exchange factor 3 (Homo sapiens) (O95398 whole entry, looked up): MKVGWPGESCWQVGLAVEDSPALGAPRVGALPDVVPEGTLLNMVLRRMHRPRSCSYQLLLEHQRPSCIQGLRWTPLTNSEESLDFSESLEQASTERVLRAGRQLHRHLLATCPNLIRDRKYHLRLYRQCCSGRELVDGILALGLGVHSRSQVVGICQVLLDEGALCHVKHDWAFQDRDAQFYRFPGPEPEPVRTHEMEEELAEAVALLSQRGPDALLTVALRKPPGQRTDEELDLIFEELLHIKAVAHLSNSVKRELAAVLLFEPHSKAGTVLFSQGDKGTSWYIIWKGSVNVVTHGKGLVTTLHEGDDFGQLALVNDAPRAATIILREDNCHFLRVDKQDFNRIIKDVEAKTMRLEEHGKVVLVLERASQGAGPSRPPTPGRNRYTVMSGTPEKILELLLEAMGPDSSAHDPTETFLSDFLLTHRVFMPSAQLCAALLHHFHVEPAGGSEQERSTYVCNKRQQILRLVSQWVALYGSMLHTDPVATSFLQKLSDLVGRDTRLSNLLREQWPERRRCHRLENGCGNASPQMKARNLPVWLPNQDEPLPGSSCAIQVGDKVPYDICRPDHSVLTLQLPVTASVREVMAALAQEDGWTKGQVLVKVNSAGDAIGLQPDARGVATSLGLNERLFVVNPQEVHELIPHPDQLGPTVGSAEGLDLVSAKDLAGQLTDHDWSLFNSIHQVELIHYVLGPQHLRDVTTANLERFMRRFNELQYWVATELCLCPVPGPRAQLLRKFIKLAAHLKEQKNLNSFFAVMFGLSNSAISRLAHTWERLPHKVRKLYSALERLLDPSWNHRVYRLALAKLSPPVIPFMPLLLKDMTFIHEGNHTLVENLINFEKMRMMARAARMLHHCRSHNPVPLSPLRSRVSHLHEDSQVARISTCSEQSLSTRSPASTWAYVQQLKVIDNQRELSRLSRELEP
Sequence of Rap guanine nucleotide exchange factor 4 (Homo sapiens) (Q8WZA2 whole entry, looked up): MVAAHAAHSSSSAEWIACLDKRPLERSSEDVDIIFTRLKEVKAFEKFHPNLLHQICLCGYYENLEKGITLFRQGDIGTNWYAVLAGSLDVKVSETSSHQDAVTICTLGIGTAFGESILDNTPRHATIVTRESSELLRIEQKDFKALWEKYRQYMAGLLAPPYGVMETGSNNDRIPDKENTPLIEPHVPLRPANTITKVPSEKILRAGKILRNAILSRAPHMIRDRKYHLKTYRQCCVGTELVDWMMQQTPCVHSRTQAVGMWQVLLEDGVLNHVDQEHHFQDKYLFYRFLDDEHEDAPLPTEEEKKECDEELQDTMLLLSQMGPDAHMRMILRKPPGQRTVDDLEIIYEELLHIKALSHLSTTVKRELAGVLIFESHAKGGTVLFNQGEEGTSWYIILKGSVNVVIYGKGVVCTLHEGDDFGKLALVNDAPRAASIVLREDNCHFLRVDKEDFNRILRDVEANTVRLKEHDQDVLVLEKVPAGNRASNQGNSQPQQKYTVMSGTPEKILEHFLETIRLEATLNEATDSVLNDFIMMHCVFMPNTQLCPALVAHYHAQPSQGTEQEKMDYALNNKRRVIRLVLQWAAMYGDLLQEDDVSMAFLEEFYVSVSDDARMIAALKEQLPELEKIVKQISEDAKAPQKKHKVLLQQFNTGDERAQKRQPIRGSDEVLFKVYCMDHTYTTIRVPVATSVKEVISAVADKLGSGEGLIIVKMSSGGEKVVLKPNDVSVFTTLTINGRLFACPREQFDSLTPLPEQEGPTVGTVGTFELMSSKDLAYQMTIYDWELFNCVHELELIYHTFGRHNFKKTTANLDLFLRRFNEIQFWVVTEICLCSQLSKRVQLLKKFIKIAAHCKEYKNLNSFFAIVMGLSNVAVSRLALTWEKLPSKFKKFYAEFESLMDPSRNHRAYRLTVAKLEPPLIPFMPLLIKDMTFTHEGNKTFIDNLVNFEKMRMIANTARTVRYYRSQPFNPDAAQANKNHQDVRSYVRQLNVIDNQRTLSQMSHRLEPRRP
Sequence of Cytochrome P450 3A4 (Homo sapiens) (P08684 whole entry, looked up): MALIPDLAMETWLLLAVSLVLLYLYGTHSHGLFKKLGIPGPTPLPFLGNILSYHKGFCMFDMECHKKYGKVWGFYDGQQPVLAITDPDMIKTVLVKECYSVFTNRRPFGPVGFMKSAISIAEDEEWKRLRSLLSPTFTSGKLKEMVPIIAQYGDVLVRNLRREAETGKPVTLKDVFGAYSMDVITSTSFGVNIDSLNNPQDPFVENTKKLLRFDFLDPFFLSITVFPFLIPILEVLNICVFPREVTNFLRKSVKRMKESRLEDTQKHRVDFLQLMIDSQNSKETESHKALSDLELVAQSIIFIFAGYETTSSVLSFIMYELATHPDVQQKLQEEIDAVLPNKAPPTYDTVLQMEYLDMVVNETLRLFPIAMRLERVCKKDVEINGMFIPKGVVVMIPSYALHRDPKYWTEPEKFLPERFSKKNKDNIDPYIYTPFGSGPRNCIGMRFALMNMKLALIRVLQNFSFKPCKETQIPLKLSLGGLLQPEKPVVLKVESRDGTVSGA
Sequence of Tumor susceptibility gene 101 protein (Homo sapiens) (Q99816 whole entry, looked up, the tested form may be a part): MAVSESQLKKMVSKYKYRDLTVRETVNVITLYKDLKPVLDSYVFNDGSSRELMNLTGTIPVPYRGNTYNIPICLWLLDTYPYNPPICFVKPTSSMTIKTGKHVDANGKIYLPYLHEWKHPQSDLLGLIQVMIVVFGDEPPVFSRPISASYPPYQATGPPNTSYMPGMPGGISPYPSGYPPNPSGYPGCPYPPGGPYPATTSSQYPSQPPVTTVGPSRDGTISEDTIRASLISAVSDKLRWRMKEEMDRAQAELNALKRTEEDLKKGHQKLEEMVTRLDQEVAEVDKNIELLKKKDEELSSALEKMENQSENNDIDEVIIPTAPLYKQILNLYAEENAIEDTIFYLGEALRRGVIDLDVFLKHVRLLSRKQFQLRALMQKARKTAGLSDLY
Sequence of Flap endonuclease 1 (Homo sapiens) (P39748 whole entry, looked up): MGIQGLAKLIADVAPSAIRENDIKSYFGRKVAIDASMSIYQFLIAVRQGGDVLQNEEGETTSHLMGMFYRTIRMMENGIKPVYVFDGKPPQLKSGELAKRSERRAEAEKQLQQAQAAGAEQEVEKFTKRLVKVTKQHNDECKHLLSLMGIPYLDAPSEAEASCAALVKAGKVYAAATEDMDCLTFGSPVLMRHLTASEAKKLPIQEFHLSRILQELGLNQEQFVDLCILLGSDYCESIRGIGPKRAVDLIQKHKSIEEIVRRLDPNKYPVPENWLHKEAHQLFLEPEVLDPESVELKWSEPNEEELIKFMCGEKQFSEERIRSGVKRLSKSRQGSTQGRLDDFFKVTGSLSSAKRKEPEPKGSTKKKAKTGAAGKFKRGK
Sequence of Glucocorticoid receptor (Homo sapiens) (P04150 whole entry, looked up): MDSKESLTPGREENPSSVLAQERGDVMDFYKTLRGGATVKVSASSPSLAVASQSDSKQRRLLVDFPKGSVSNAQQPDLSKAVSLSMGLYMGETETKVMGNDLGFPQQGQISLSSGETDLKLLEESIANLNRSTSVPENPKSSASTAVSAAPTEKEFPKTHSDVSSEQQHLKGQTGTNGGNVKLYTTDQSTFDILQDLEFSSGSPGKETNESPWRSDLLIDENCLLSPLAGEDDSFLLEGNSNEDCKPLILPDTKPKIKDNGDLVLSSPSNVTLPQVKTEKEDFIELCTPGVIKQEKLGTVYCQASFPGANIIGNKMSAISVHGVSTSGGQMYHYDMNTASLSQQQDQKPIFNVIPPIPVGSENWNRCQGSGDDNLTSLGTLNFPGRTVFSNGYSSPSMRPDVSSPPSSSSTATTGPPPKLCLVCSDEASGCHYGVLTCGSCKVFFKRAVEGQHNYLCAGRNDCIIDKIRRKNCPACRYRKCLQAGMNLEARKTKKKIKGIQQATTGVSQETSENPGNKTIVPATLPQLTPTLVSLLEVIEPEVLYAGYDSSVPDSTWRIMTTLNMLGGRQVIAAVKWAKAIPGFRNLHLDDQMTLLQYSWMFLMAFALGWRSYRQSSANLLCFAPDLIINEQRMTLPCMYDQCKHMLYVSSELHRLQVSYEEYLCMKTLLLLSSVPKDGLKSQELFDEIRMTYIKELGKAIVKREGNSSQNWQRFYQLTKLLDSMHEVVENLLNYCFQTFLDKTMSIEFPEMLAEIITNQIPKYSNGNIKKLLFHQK
Sequence of DNA dC->dU-editing enzyme APOBEC-3G (Homo sapiens) (Q9HC16 whole entry, looked up): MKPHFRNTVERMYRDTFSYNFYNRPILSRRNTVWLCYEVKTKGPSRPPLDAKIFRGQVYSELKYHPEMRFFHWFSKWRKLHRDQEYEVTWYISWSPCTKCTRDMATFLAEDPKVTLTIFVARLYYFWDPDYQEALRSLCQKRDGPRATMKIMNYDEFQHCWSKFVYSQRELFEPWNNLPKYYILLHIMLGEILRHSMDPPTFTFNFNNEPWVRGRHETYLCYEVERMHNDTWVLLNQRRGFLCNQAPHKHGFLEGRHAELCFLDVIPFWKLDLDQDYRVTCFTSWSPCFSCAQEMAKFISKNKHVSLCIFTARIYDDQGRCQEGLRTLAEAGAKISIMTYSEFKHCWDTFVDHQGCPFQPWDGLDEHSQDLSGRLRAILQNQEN

O=C(Nc1ccccc1C(=O)Nc1nnc(C(F)(F)F)s1)c1ccccc1Cl
Potency [1]: inactive | Potency [2]: inactive | Potency [3]: inactive | Potency [4]: inactive

Cc1cc(C(C)(C)C)cc(C)c1COC(=O)c1cccnc1
Potency [1]: inactive | Potency [2]: inactive | Potency [3]: inactive | Potency [4]: inactive

CCOC(=O)C1C(=O)C=C(c2ccc(C)cc2)CC1c1ccccc1 (stereo not drawn)
Potency [1]: inactive | activation [2]: 7.74% [at 17.1 µM, percent relative to cAMP agonist control] | activity change, negative = inhibition [3]: -1.31% [at 30.8 µM] | activation [4]: 8.22% [at 30.8 µM]

CCC(CO)Oc1cc(NCc2ccc(C(C)(C)C)cc2)c2ncn(C(C)C)c2c1 (stereo not drawn)
Potency [1]: inactive | Potency [2]: inactive | Potency [4]: inactive

Cc1ccc2oc(=O)c3cnn(CC(=O)NC4CCC(C)CC4)c3c2c1 (stereo not drawn)
Potency [1]: inactive | Potency [2]: inactive | Potency [4]: inactive

CN(CC(=O)Nc1ccccc1Cl)C(=O)c1ccc(-c2cccc(C(F)(F)F)c2)o1
Potency [1]: inactive | Potency [2]: inactive | Potency [4]: inactive

Cc1ccc(C)c(-c2csc(N)c2C(=O)OC(C)C)c1
Potency [1]: inactive | activation [2]: 7.03% [at 17.1 µM, percent relative to cAMP agonist control] | activation [4]: 30% [at 30.8 µM]

Cc1ccc(S(=O)(=O)N2CCOCC2)cc1NC(=O)COC(=O)CCOc1ccc(C(C)(C)C)cc1
Potency [1]: inactive | Potency [2]: inactive | Potency [4]: inactive

COc1ccccc1NS(=O)(=O)c1ccc2ccccc2c1
Potency [1]: inactive | activation [2]: 0% [at 17.1 µM, percent relative to cAMP agonist control] | activation [4]: 16.4% [at 30.8 µM]

COc1ccc(CCC(=O)N(C)CC(=O)Nc2ccc(Cl)c(C(F)(F)F)c2)cc1
Potency [1]: inactive | Potency [2]: inactive | Potency [4]: inactive

Cc1ccc(C)c(Oc2nc3c(c(=O)n(C)c(=O)n3C)n2Cc2ccccc2)c1
Potency [1]: inactive | Potency [5]: inactive

O=C(CSc1nnc(SCc2ccc(Cl)cc2)s1)N/N=C/c1ccc(C(=O)O)cc1
Potency [1]: inactive | Potency [2]: inactive | Potency [4]: inactive

CC(NC(=O)COC(=O)C1CCN(c2ccc(C(F)(F)F)cn2)CC1)c1ccc(Br)cc1 (stereo not drawn)
Potency [1]: inactive | Potency [2]: inactive | Potency [4]: inactive

CCOC(=O)C(C)Sc1ncc(OC)c(Sc2ccc(Cl)cc2)n1 (stereo not drawn)
Potency [1]: inactive | Potency [2]: inactive | Potency [4]: inactive

O=C(O)/C(CC(=O)c1ccc(Cl)cc1)=N/Nc1ccc([N+](=O)[O-])cc1[N+](=O)[O-]
Potency [1]: inactive | Potency [2]: inactive | Potency [4]: inactive

CCCCN(C=O)c1c(CC)nc2c(OCc3ccc(C(F)(F)F)cc3)cccn12
Potency [1]: inactive | Potency [2]: inactive | Potency [4]: inactive

COc1ccc(CN(C)C(=O)c2ccc(OCC(=O)Nc3cccc(C(F)(F)F)c3)c(OC)c2)c(OC)c1
Potency [1]: inactive | Potency [2]: inactive | Potency [4]: inactive

O=C(NC1CCCCC1)C(c1ccc(C(F)(F)F)cc1)n1c(=O)c(-c2ccco2)nc2ccccc21 (stereo not drawn)
Potency [1]: inactive | Potency [2]: inactive | Potency [4]: inactive

CCCCOc1ccc(C(=O)N/N=C/c2cn[nH]c2-c2ccc(OC)c(OC)c2)cc1
Potency [1]: inactive | Potency [2]: inactive | Potency [4]: inactive

CCOC(=O)c1c(NC(=O)C2C3C=CC(C3)C2C(=O)O)sc2c1CCC(CC)C2 (stereo not drawn)
Potency [1]: inactive | Potency [2]: inactive | Potency [4]: inactive

COC(=O)C1CCN(c2nc3ccccc3nc2C(C#N)C(=O)NCCc2ccccc2)CC1 (stereo not drawn)
activity change, negative = inhibition [6]: -19.5% [at 17.2 µM] | outcome [7]: inactive | Potency [8]: > 20.6 µM | Potency [1]: inactive | Potency [2]: inactive | Potency [4]: inactive

CCOC(=O)c1c(C)[nH]c(C)c1C(=O)COC(=O)c1cc(OC)cc(OC)c1
Potency [1]: inactive | Potency [2]: inactive | Potency [4]: inactive

O=C1CN(C(=O)c2c(F)cccc2Cl)C(c2ccc(F)cc2)c2cc(Br)ccc2N1 (stereo not drawn)
Potency [1]: inactive | Potency [5]: inactive

Cc1ccc(S(=O)(=O)c2nc(-c3ccco3)oc2SC(C)C)cc1
Potency [1]: inactive | activation [2]: 4.44% [at 17.1 µM, percent relative to cAMP agonist control] | activation [4]: 16.5% [at 30.8 µM]

CC1COc2ccccc2N1S(=O)(=O)c1ccc(Cl)cc1 (stereo not drawn)
Potency [1]: inactive | Potency [2]: inactive | Potency [4]: inactive

O=S(=O)(c1cc(C(F)(F)F)ccc1Cl)N1CCN(c2ncnc3ccccc23)CC1
Potency [1]: inactive | Potency [2]: inactive | Potency [4]: inactive

CC(C)CCNC(=O)C(CC(C)C)N(Cc1ccc2c(c1)OCO2)C(=O)c1snc(C(N)=O)c1N (stereo not drawn)
Potency [1]: inactive | Potency [2]: inactive | Potency [4]: inactive

COC1/C=C/OC2(C)Oc3c(C)c(O)c4c(O)c(c(/C=N/N5CCN(C)CC5)c(O)c4c3C2=O)NC(=O)/C(C)=C/C=C/C(C)C(O)C(C)C(O)C(C)C(OC(C)=O)C1C (stereo not drawn)
outcome [9]: inactive | Potency [1]: inactive | Potency [2]: inactive

CCN1/C(=C\c2ccc3ccccc3[n+]2CC)Sc2cc(C)ccc21
Potency [10]: 21.3 µM (active) | Potency [1]: inactive | Potency [2]: inactive

Cc1cccc(OC(=O)Nc2ccc(C(=O)O)c(O)c2)c1
Potency [1]: inactive | activation [2]: -3.1% [at 17.1 µM, percent relative to cAMP agonist control] | activation [4]: -3.96% [at 30.8 µM]

Cc1nn(C)cc1N1C(=O)c2cccc3c(N)ccc(c23)C1=O
Potency [11]: 6.51 µM (active) | Potency [1]: 112 µM (active) | Potency [2]: 100 µM (active)

COc1cc(Br)cc(C(=O)N2CCc3ccccc32)c1OC
Potency [1]: inactive | Potency [2]: inactive | Potency [4]: inactive

CC(Nc1ccc(Cl)cc1)c1cc(Cl)ccc1O (stereo not drawn)
Potency [1]: inactive | Potency [2]: inactive | Potency [4]: inactive

O=c1c2ccccc2c(C=Nc2ccc(O)cc2)c(O)n1-c1nccs1
Potency [1]: inactive | Potency [5]: inactive

CN1C(=O)/C(=C2/C=Cc3ccccc3N2CCCS(=O)(=O)O)SC1=S
Potency [1]: inactive | Potency [2]: inactive | Potency [4]: inactive

COc1ccc2c(c1)OCC(Cc1ccc(OC)c(OC)c1)C2=O (stereo not drawn)
Potency [12]: 15.8 µM (active) | outcome [13]: inactive | Potency [14]: inactive | Potency [15]: inactive | Potency [1]: inactive | Potency [2]: inactive

CCN1CCN(S(=O)(=O)c2ccc(Cl)c(C(=O)N(C)Cc3cccc(Cl)c3Cl)c2)CC1
Potency [1]: inactive | Potency [2]: inactive | Potency [4]: inactive

O=C(Nc1ncccc1O)c1c(O)c2ccccc2[nH]c1=O
Potency [1]: inactive | Potency [2]: 100 µM (active) | Potency [4]: inactive

COc1cc(C(=O)N(C)CCOc2ccccc2)ccc1OCC(=O)Nc1cccc(C(F)(F)F)c1
Potency [1]: inactive | Potency [2]: inactive | Potency [4]: inactive
